According to PubChem BioAssay (NCATS):
Unmarked numbers belong to inactive results. Calls of active or inactive are those of the source. The rule behind the calls is not given here.

Tested on: HIV-1 nucleocapsid protein NCp7 (binding to TG oligonucleotide)
Test: HIV Nucleocapsid (AID 346);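 note: potency is for inhibitors that block NC binding and lower polarization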
Conditions: HIV-1 NC / fluorescein-TGTGTGTG probe, fluorescence polarization
Experimental: NCGC Assay Overview: HIV-1 nucleocapsid protein (HIV-1 NC) is a small (6.5 kDa) basic zinc-finger protein which participates in packaging of viral genomic RNA. The spacing and metal-chelating residues (3 Cys, 1 His) of the Cys-X2-Cys-X4-His-X4-Cys Zn fingers are conserved among all known retroviruses (J. Med. Chem. 1998, 41, 1371-1381). HIV-1 NC was assayed for its binding to the consensus sequence single-stranded 5'-TGTGTGTG. […] High salt was included to increase the stringency of binding and inhibitor screen. Reducing agents and zinc were present to stabilize the nucleocapsid zinc-finger protein.
NCGC Assay Protocol Summary: Buffer. Hepes pH 7.5, 250mM NaCl, 1uM ZnCl2. 0.004% polyethylene glycol 20000. TCEP (100 uM) and 2-Mercaptoethanol (5 mM), added fresh the day of the experiment. Reagents/Controls. 10 nM TG4xF only in columns 3 and 4 as negative control. 10 nM TG4xF/100 nM HIV-1 NC in columns 1, 2, 5-48. Titration of control compound NSC-13778 (from 20 mM, then 1:2) pin-transferred to column 2. Assay Steps. Two uL of reagents were dispensed to 1536-well Kalypsys black plates. The plates were centrifuged for 1 min at 1000 rpm. Compounds and controls (20 nL) were transferred via Kalypsys PinTool. The plates were incubated for 1 hr at room temperature, and then read on ViewLux (Perkin-Elmer). High-throughput CCD imager using fluorescein polarization filter set and 45 seconds exposure time.
Potency is the fitted concentration of half-maximal effect.

Row | Structure (SMILES) | Potency
1 | COCCNc1ncncc1-c1c(C)noc1C | > 20 µM
2 | COc1ccc(-c2nc3cnc(N4CCOCC4)nc3n(CCC#N)c2=O)cc1 | > 20 µM
3 | CS(=O)(=O)N1CCC2(CCN(Cc3ccncc3)CC2)CC1 | > 4 µM
4 | COCCNc1nc(-c2cccc(NS(C)(=O)=O)c2)nc2ccccc12 | > 20 µM
5 | Cc1nc2cnc(N3CCOCC3)nc2n(C2CC2)c1=O | > 20 µM
6 | CN1CCN(c2ncc3nc(-c4cccs4)c(=O)n(-c4ccccc4)c3n2)CC1 | 16.7 µM
7 | Cc1nc2cnc(N3CCN(C)CC3)nc2n(C)c1=O | > 20 µM
8 | COc1cccc(Nc2ncc3nc(-c4ccc(Cl)cc4)c(=O)n(C4CC4)c3n2)c1 | > 4 µM
9 | COC(=O)N1CCC2(CCN(C(=O)Nc3ccccc3)CC2)CC1 | > 20 µM
10 | COc1ccccc1CNc1cc(-c2c(C)noc2C)ncn1 | > 20 µM
11 | Cn1cccc1C(=O)N1CCC2(CC1)CN(C(=O)Nc1cccc(C#N)c1)C2 | > 20 µM
12 | COC(=O)N1CCC2(CCCN(Cc3ccc(C#N)cc3)C2)CC1 | > 20 µM
13 | COc1ccccc1CCn1c(=O)c(-c2cccs2)nc2cncnc21 | > 20 µM
14 | CN(C)C(=O)c1ccc(-c2nccc(NCc3cccs3)n2)cc1 | > 20 µM
15 | COc1ncc2nc(-c3ccc(F)cc3)c(=O)n(CCc3ccccc3)c2n1 | > 20 µM
16 | COc1ccc(C(=O)N2CCC[C@@]3(CCN(C(=O)NC(C)C)C3)C2)cc1 | > 20 µM
17 | O=C(c1ccco1)N1CCC2(CCN(Cc3cc(C(F)(F)F)cc(C(F)(F)F)c3)CC2)CC1 | > 20 µM
18 | O=C(c1ccncc1)N1CCC2(CC1)CN(c1ncccn1)C2 | > 20 µM
19 | COc1ccc(C(=O)N2CCC[C@@]3(CCN(c4ncccn4)C3)C2)cc1 | > 20 µM
20 | Cc1nc2cnc(N3CCOCC3)nc2n(Cc2cccs2)c1=O | > 20 µM

Row | Structure (SMILES) | Potency
21 | c1ncc(-c2ccoc2)c(NC2CC2)n1 | > 20 µM
22 | O=C(c1ccco1)N1CCC2(CC1)CN(c1ccccc1)C2 | > 20 µM
23 | Cc1noc(C)c1-c1cc(NC2CC2)ncn1 | > 20 µM
24 | COc1cccc(Nc2ncc3nc(-c4ccc(F)cc4)c(=O)n(CCC#N)c3n2)c1 | > 4 µM
25 | Cc1cccc(CNc2cc(-c3ccc(C(=O)N(C)C)cc3)ncn2)c1 | > 20 µM
26 | COc1ncc2ncc(=O)n(Cc3cccs3)c2n1 | > 20 µM
27 | c1ncc(-c2ccc3c(c2)OCO3)c(NCCc2cnc[nH]2)n1 | > 20 µM
28 | CC(=O)N1CCC2(CCCN(Cc3nccs3)C2)CC1 | > 20 µM
29 | N#CCCn1c(=O)c(-c2cccs2)nc2cnc(OCc3ccccc3)nc21 | > 20 µM
30 | COCCn1c(=O)c(-c2ccc(OC)cc2)nc2cnc(Nc3cccc(OC)c3)nc21 | 8.97 µM (active)
31 | Cc1noc(C)c1-c1nc(N(C)Cc2ccco2)c2ccccc2n1 | > 20 µM
32 | CC(=O)NCCNc1ncnc2ccc(-c3ccc4c(c3)OCO4)cc12 | > 20 µM
33 | c1ccc2c(NCCN3CCOCC3)nc(-c3ccc4c(c3)OCO4)nc2c1 | > 20 µM
34 | Cn1cccc1C(=O)N1CCC2(CC1)CN(C(c1ccccc1)c1ccccc1)C2 | > 20 µM
35 | N#Cc1ccc(CN2CC3(CCN(C(=O)c4ccncc4)CC3)C2)cc1 | > 20 µM
36 | CC(=O)NCCNc1ncnc2ccc(-c3ccccc3C)cc12 | > 20 µM
37 | CS(=O)(=O)Nc1cccc(-c2ccc3ncnc(NCCN4CCOCC4)c3c2)c1 | > 20 µM
38 | Cc1cccc(CNc2nc(-c3ccccc3CN(C)C)nc3ccccc23)c1 | > 20 µM
39 | O=C(c1cccc(F)c1)N1CCC2(CCN(Cc3ccncc3)CC2)CC1 | > 20 µM
40 | O=c1c(-c2ccc(Cl)cc2)nc2cnc(N3CCOCC3)nc2n1Cc1ccc(F)cc1 | > 20 µM
